Consider 99 compounds from PubChem BioAssay (Tox21).

Results filed as inconclusive are left out. A call without a number means that no potency is given here. A number with no mark means an inactive call. Active and inactive are the calls of the source. The call rests on the fitted dose curve; in most records, active means well fitted cell-killing curve with a large enough effect in the repeat runs; inconclusive means weak or mixed curves, or effect the other way; inactive means flat fitted curve, though single readings scatter.

Assay [1] can be described thus: cAMP Responsive Elements (CRE) small molecule antagonists, cell-based qHTS assay: qHTS cell viability counter screen (AID 2060913). Further: nearly all actives have a fitted effect of over 40% in size. Summed up: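 Cytotoxicity read in the same wells as the CRE-bla HEK293T antagonist assay: after 3 h compound with 0.25 uM NKH477 final and 2 h beta-lactamase substrate, CellTiter-Glo luminescence measured.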
The nature of assay [2]: cAMP Responsive Elements (CRE) small molecule agonists, cell-based qHTS assay: qHTS cell viability counter screen (AID 2060914). Further: nearly all actives have a fitted effect of over 50% in size. Further: potency means the concentration at half of the fitted maximal effect. Summed up:
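Cytotoxicity counter screen multiplexed with the CRE-bla reporter assay in HEK 293T cells: 3 h compound exposure at 37 °C, followed by CellTiter-Glo luminescence measured in the same wells.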

As to `O=C(O)C(Cc1cc(I)c(O)c(I)c1)c1ccccc1` (configuration not stated), the Potency entry in assay [1] and in assay [2] was “inactive” throughout.
Consider `CCC(C)CO` (configuration not stated), for which the Potency entry in assay [1] and in assay [2] was “inactive” each time.
As to `C[C@@H]1O[C@@H](O[C@@H]2[C@@H](O)[C@H](OCCc3ccc(O)c(O)c3)O[C@H](CO[C@@H]3O[C@H](CO)[C@@H](O)[C@H](O)[C@H]3O)[C@H]2OC(=O)/C=C/c2ccc(O)c(O)c2)[C@H](O)[C@H](O)[C@H]1O`, the Potency result in assay [1] and in assay [2] was “inactive” throughout.
For `CC(C)O.CC(C)O.CCOC(=O)/C=C(\C)O.CCOC(=O)/C=C(\C)O.[Ti]`, the Potency result in assay [1] and in assay [2] was “inactive” in each case.
As for `CC[N+](CC)(CC)Cc1ccccc1`, the Potency result in assay [1] and in assay [2] was “inactive” each time.
For the compound `Cc1cc(O)cc(C)c1Cl`, the Potency result in assay [1] and in assay [2] was “inactive” in each case.
On to `O=C1OC(=O)c2c(Cl)c(Cl)c(Cl)c(Cl)c21`, for which the Potency entry in assay [1] and in assay [2] was “inactive” throughout.
`O=[N+]([O-])C(CO)(CO)CO`: the Potency entry in assay [1] and in assay [2] was “inactive” each time.
In the case of `CC(=O)OC(C)(C)C`, the Potency result in assay [1] and in assay [2] was “inactive” each time.
For `CCNC(=O)NCc1cccc(Cl)c1`, the Potency entry in assay [1] and in assay [2] was “inactive” throughout.
With `O=C(CS(=O)Cc1ccco1)NC/C=C\COc1cc(CN2CCCCC2)ccn1` (configuration not stated), the Potency entry in assay [1] and in assay [2] was “inactive” in each case.
Consider `C=CC(C)CCCC(C)(C)O` (configuration not stated), for which the Potency entry in assay [1] and in assay [2] was “inactive” each time.
Take `CCCC(C)CC` (configuration not stated): the Potency entry in assay [1] and in assay [2] was “inactive” throughout.
Consider `CNC(=O)c1cnn(-c2nc(N)c3ncn([C@@H]4O[C@H](CO)[C@@H](O)[C@H]4O)c3n2)c1`, for which the Potency result in assay [1] and in assay [2] was “inactive” each time.
For the compound `CCOc1cc(OCC)c(C(C)=O)cc1OCC`, the Potency entry in assay [1] and in assay [2] was “inactive” each time.
For `O=C1c2c(O)ccc(Nc3ccc(CCO)cc3)c2C(=O)c2c([N+](=O)[O-])ccc(O)c21`, the Potency result in assay [1] and in assay [2] was “inactive” throughout.
For the compound `CCC(COC(=O)CCS)(COC(=O)CCS)COC(=O)CCS`, the Potency result in assay [1] and in assay [2] was “inactive” each time.
Take `CC(Cc1ccc(O)c(O)c1)C(C)Cc1ccc(O)c(O)c1` (configuration not stated): the Potency result in assay [1] and in assay [2] was “inactive” each time.
As for `CC1=C(/C=C/C(C)=C\C=C\C(C)=C\C(=O)O)C(C)(C)CCC1`, the Potency result in assay [1] and in assay [2] was “inactive” in each case.
Consider `Oc1ccc(-c2ccccc2)c(Cl)c1`, for which the Potency result in assay [2] was “inactive”.
For the compound `C/C=C(\C)C#N`, the Potency result in assay [1] and in assay [2] was “inactive” each time.
As to `CCOc1ccccc1OCCN[C@H](C)Cc1ccc(OC)c(S(N)(=O)=O)c1`, the Potency entry in assay [1] and in assay [2] was “inactive” throughout.
As for `CCN1CCCC1=O`, the Potency entry in assay [1] and in assay [2] was “inactive” in each case.
Take `CC(=O)c1c(C)c([N+](=O)[O-])c(C(C)(C)C)c([N+](=O)[O-])c1C`: the Potency entry in assay [1] and in assay [2] was “inactive” each time.
As to `CC(C)(N=C=O)c1cccc(C(C)(C)N=C=O)c1`, in assay [2], the Potency result was “inactive”.
Turning to `CCn1ccc(NS(=O)(=O)c2ccc(N)cc2)nc1=O`, the Potency result in assay [1] and in assay [2] was “inactive” throughout.
In the case of `CN(C(=O)c1c(O)c2ccccc2n(C)c1=O)c1ccccc1`, in assay [2], the Potency entry was “inactive”.
`O=C(Oc1ccccc1)c1ccccc1`: the Potency entry in assay [1] and in assay [2] was “inactive” throughout.
With `CC(C)Cn1cnc2c(N)nc3ccccc3c21`, the activity change, negative = cytotoxicity in assay [2] is -0.0081% [at 18.9 µM].
Consider `CCCCCCOc1ccc(N)cc1`, for which, in assay [2], the Potency entry was “inactive”.
The same measure, in the same setting: the value for `Oc1cc(O)c2c(c1)O[C@H](c1ccc(O)c(O)c1)[C@H](O)C2` was “inactive”; that for `O=C1C(=O)c2ccccc2C(O)=C1C1CCC(c2ccc(Cl)cc2)CC1` (configuration not stated) was “inactive”.
In the case of `C1C2OC2C2C1C1CC2C2OC12` (configuration not stated), the Potency result in assay [1] and in assay [2] was “inactive” in each case.
`C[C@@H]1CCC[C@H](C)N1`: the Potency result in assay [1] and in assay [2] was “inactive” throughout.
In the case of `COc1cc2ncnc(Nc3cccc(Cl)c3)c2cc1OC`, the viability change, negative = cytotoxic in assay [1] was 6.79% [at 18.9 µM]. The activity change, negative = cytotoxicity in assay [2] is 4.77% [at 18.9 µM].
Regarding `CCCCN`, in assay [2], the Potency result was “inactive”.
In the case of `O=S(=O)(O)CC(O)CCl` (configuration not stated), the Potency entry in assay [1] and in assay [2] was “inactive” in each case.
Turning to `CC1=CC(=O)[C@H]2C[C@@H]1C2(C)C`, the Potency entry in assay [1] and in assay [2] was “inactive” throughout.
On to `Clc1ccccn1`, for which the Potency result in assay [2] is “inactive”.
For `C=CC(=O)OCCC(=O)O`, the Potency entry in assay [1] and in assay [2] was “inactive” throughout.
For `O=C(O)CCCCC1CCSS1` (configuration not stated), the Potency entry in assay [2] was “inactive”.
The same measure, in the same setting: then `CC(C)(O)CCc1ccccc1`, with “inactive”.
Take `Nc1c2ccccc2nc2ccccc12`: the Potency entry in assay [2] was “inactive”.
Consider `CC(=O)Nc1ccc(C(=O)CCl)cc1`, for which the Potency entry in assay [1] and in assay [2] was “inactive” throughout.
For the compound `CCCOc1ccccc1-c1nc2n[nH]nc2c(=O)[nH]1`, the Potency result in assay [1] and in assay [2] was “inactive” in each case.
On to `CC(C)(Oc1ccc(Cl)cc1)C(=O)OCCCOC(=O)C(C)(C)Oc1ccc(Cl)cc1`, for which the Potency result in assay [1] and in assay [2] was “inactive” throughout.
In the case of `CC(C)(C)c1cc(/C=C2\SC(=N)NC2=O)cc(C(C)(C)C)c1O`, the Potency entry in assay [2] is “inactive”.
Regarding `CCn1cc(C(=O)O)c(=O)c2cc(F)c(N3CCN(C)CC3)cc21`, the viability change, negative = cytotoxic in assay [1] is 3.1% [at 18.9 µM]. In assay [2], the activity change, negative = cytotoxicity is 12% [at 18.9 µM].
In the case of `Cc1c2ccccc2c(C)c2c1ccc1ccccc12`, the Potency entry in assay [2] was “inactive”.
In the case of `O=C(NCCN1CCOCC1)c1ccc(Cl)cc1`, the Potency result in assay [1] and in assay [2] was “inactive” in each case.
Consider `O=[N+]([O-])c1nccn1CO[C@@H](CO)[C@H](O)CO`, for which the Potency result in assay [1] and in assay [2] was “inactive” in each case.
`Cc1cccc(C)c1NC(=O)CN1CCN(CCCC(c2ccc(F)cc2)c2ccc(F)cc2)CC1`: the Potency entry in assay [2] was “inactive”.
Regarding `COC(=O)C1=C(C)NC(C)=C(C(=O)OC(C)C)C1c1cccc2nonc12` (configuration not stated), the Potency result in assay [1] and in assay [2] was “inactive” throughout.
Regarding `COc1ccc(Cl)cc1C(=O)NCCc1ccc(S(=O)(=O)NC(=O)NC2CCCCC2)cc1`, the Potency result in assay [1] and in assay [2] was “inactive” each time.
Regarding `COc1cnc(NS(=O)(=O)c2ccc(N)cc2)nc1`, the Potency result in assay [1] and in assay [2] was “inactive” in each case.
For the compound `CCOC(=O)C(C)C(C)=O` (configuration not stated), the Potency result in assay [1] and in assay [2] was “inactive” in each case.
For `CCN(CC)CCNC(=O)COc1ccc(OC)cc1`, the Potency entry in assay [1] and in assay [2] was “inactive” throughout.
Take `CN1CCN(CCCN2c3ccccc3Sc3ccc(C(F)(F)F)cc32)CC1`: in assay [2], the Potency entry was “inactive”.
With `O=C=NCC1CCCC(CN=C=O)C1` (configuration not stated), the Potency result in assay [1] and in assay [2] was “inactive” each time.
Turning to `C[N+](C)(C)CC[N+]1(C)Cc2c(Cl)c(Cl)c(Cl)c(Cl)c2C1`, the Potency entry in assay [2] is “inactive”.
The same measure, in the same setting: then `CCCO[Si](OCCC)(OCCC)OCCC`, with “inactive”; and `C1OCOCO1`, with “inactive”.
On the same count and under the same terms, then `CCCCCCCCCCCCCOS(=O)(=O)O`, with “inactive”.
Consider `C=C(C)C(=O)OCCNC(C)(C)C`, for which the Potency result in assay [2] was “inactive”.
Same read-out and setting: then `CCN(CC)C(=O)c1cc(S(=O)(=O)Cc2ccccc2)c(N2CCC(c3ccccc3)CC2)cc1N(CC)CCN(C)C`, with “inactive”; and `Cc1ccc(C(C)C)cc2c(C)ccc1-2`, with “inactive”; and `COc1cc(N)c(Cl)cc1C(=O)NC1CCN(Cc2ccccc2)CC1`, with “inactive”.
As to `Cc1cc(NC(=O)C2=C(O)c3ccccc3S(=O)(=O)N2C)no1`, in assay [2], the Potency result was “inactive”.
Still for that read-out and setting: then `CC1=CC(C)C(C=O)C(C)C1` (configuration not stated), with “inactive”.
For `Cc1cc(C)c(N=Nc2c(O)c(S(=O)(=O)O)cc3cc(S(=O)(=O)O)ccc23)cc1C`, the activity change, negative = cytotoxicity in assay [2] was 4.39% [at 8.39 µM].
As for `c1ccc2c(c1)CCCC2C1=NCCN1` (configuration not stated), in assay [2], the Potency entry is “inactive”.
For the compound `CNCCCN1c2ccccc2CCc2ccccc21`, the Potency result in assay [2] was “inactive”.
The same measure, in the same setting: the value for `C#C[C@]1(O)CC[C@H]2[C@@H]3[C@H](C)CC4=C(CCC(=O)C4)[C@H]3CC[C@@]21C` was “inactive”; that for `Nc1ccc(C(=O)OCC(O)CO)cc1` (configuration not stated) was “inactive”; that for `O=C(O)c1ccco1` was “inactive”.
On the same count and under the same terms, then `CCCN(CCC)C(=O)SCC`, with “inactive”; and `COC(=O)c1ccc(I)cc1S(=O)(=O)NC(=O)Nc1nc(C)nc(OC)n1`, with “inactive”; and `CCOC(=O)C(C)O` (configuration not stated), with “inactive”.
As for `O=C(Oc1ccccc1)c1cccc(C(=O)Oc2ccccc2)c1`, in assay [2], the Potency entry is “inactive”.
For `Cc1[nH]cnc1C[C@H]1CCc2c(C)c3ccccc3n2C1=O`, the Potency entry in assay [2] was “inactive”.
Take `C[C@H](CCC(=O)O)[C@H]1CC[C@H]2[C@@H]3CC[C@@H]4C[C@H](O)CC[C@]4(C)[C@H]3C[C@H](O)[C@]12C`: in assay [2], the Potency entry was “inactive”.
Turning to `C=C[C@](C)(O)CC[C@@H]1[C@@]2(C)CCCC(C)(C)[C@@H]2CC[C@@]1(C)O`, the Potency entry in assay [2] was “inactive”.
As to `CC1(C)O[C@H]2CC(=O)OC[C@]23[C@H]2CC[C@@]4(C)[C@H](c5ccoc5)OC(=O)[C@H]5O[C@]54[C@]2(C)C(=O)C[C@@H]13`, in assay [2], the Potency entry was “inactive”.
Still for that read-out and setting: then `C=CCCCCCCCCCCCC`, with “inactive”; and `Cc1cc(-c2ccc(N=Nc3cc(S(=O)(=O)O)c4ccccc4c3N)c(C)c2)ccc1N=Nc1cc(S(=O)(=O)O)c2ccccc2c1N`, with “inactive”.
On the same count and under the same terms, the value for `C[C@]12CCC(=O)C=C1CC[C@@H]1[C@@H]2C(=O)C[C@@]2(C)[C@H]1CC[C@]2(O)C(=O)CO` was “inactive”; that for `N[C@@H](Cc1cc(I)c(O)c(I)c1)C(=O)O` was “inactive”.
Same read-out and setting: then `CCN(CC)c1ccc(C(=C2C=CC(=[N+](CC)CC)C=C2)c2cc(S(=O)(=O)O)ccc2S(=O)(=O)[O-])cc1`, with “inactive”.
As for `CC(C)CC(=O)C1C(=O)c2ccccc2C1=O`, the Potency result in assay [2] is “inactive”.
The same measure, in the same setting: the value for `CCCCCCCCCC[N+](C)(CCCCCCCCCC)CCC[Si](OC)(OC)OC` was 24.3 µM (active); that for `CCc1cc(C(N)=S)ccn1` was “inactive”.
Same read-out and setting: the value for `c1csc(SSc2cccs2)c1` was “inactive”.
On the same count and under the same terms, the value for `COC(=O)CC(=O)C(C)(C)C` was “inactive”.
As to `NC(CS)C(=O)O` (configuration not stated), the Potency result in assay [2] is “inactive”.
Take `Nc1[nH]c(=O)ncc1F`: the Potency result in assay [2] is “inactive”.
Still for that read-out and setting: then `CCCCCCCCCCCC(=O)OC[C@@H](O)[C@H]1OC[C@H](OCCO)[C@H]1OCCO`, with “inactive”; and `OCCN1CCN(CCO)CC1`, with “inactive”; and `O=C(c1ccccc1)c1ccc2n1CCC2C(=O)O` (configuration not stated), with “inactive”.
Same read-out and setting: the value for `CC1=CCC(=C(C)C)CC1` was “inactive”.
